# Experimental data as given in PubChem BioAssay (NCATS).
# Records with an inconclusive call do not appear. Entries that show only a call come without a potency. Activity calls are given as the source filed them. Calls come from the whole dose curve; as a rule, active = well fitted inhibition curve with a large enough effect; inconclusive = small, poorly fitted or top-dose-only effect; inactive = flat fitted curve, though single readings scatter.
# Target: Calcium and integrin-binding protein 1 (Homo sapiens) (UniProt Q99828)
# Test: Primary qHTS for Identification of Calcium Integrin Binding Protein 1 (CIB1) Competitor (AID 1508620);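 note: GST tagged CIB1 binding a fluorescein labelled alphaIIb integrin peptide tracer; top concentration of the series differs between compounds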
# Details: CIB1-GST / FITC-alphaIIb peptide fluorescence polarization; series mostly up to 114 µM
# How it was run: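 Fluorescence polarization competition: CIB1-GST (1 uM final) preincubated with compound 15 min at room temperature, then FITC-labeled alphaIIb peptide (100 nM final) added for another 15 min. Polarization read at Ex 480/Em 540.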
# Calcium and integrin-binding protein 1 (Homo sapiens), sequence (Q99828 whole entry, looked up): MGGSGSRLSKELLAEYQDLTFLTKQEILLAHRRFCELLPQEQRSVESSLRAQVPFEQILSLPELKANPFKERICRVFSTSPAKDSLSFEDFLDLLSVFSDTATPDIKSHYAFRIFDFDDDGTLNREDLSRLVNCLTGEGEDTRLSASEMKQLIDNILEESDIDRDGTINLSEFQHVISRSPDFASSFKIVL
Structure (SMILES),Potency,"activity change, negative = inhibition"
CC(C)=C[C@@H]1[C@H](CO[C@@H]2O[C@H](CO)[C@@H](O)[C@H](O)[C@H]2O)C1(C)C,inactive,–
CC[C@H](C)/C=C(C)/C=C/C1=CC2=CC(=O)[C@]3(C)OC(=O)[C@@H](C(C)=O)[C@@H]3C2=CO1,inactive,–
C=C(C(=O)O)[C@@H]1CC=C(CCC(C)=O)[C@@H](C)CC1,inactive,–
CCC(C)/C=C(C)/C=C/C1=CC2=C(Cl)C(=O)C(C)(OC(C)=O)C(=O)C2(O)C(OC)O1 (configuration not stated),inactive,–
CC(=O)OC1C(OC(=O)c2ccccc2)C2C(C)(C)CCC(OC(C)=O)C2(C)C23CCC(C)(C2)C(=O)CC13 (configuration not stated),inactive,–
C/C=C/C1=CC2=C(CO1)C(=O)C(C)(OC(=O)c1c(C)cc(O)cc1OC)C(O)C2 (configuration not stated),inactive,–
CC1=CC2/C=C(\C)CCC3OC(C)(C)OC3CCC(=O)C23C(=O)NC(CC(C)C)C3C1C (configuration not stated),inactive,–
CC(=O)OC1CC(O)(C(C)C)C2C(OC(=O)c3ccc(O)cc3)C=C(C)C(=O)CC12C (configuration not stated),inactive,–
CC(=O)C1=CCC2C3CC=C4CC(O)CC(O)C4(C)C3C(O)CC12C (configuration not stated),inactive,–
C=CCc1ccc(OC(C)Cc2ccc(OC)c(OC)c2)c(OC)c1 (configuration not stated),inactive,–
FC(F)(F)c1ccc(CNc2ccc(Cc3c[nH]c4ncc(Cl)cc34)cn2)cn1,inactive,–
CC(=O)O[C@H]1C[C@@](O)(C(C)C)[C@@H]2[C@@H](OC(=O)c3ccc(O)cc3)CC(C)=CC[C@@]12C,inactive,–
CC(C)S(=O)(=O)NC[C@@H]1CC(c2ccc(N3CCCC3)c(F)c2)=NO1,inactive,–
CC(=O)O[C@@H]1[C@H](O[C@@H]2O[C@@H](CO)[C@H](O)[C@H]2O)[C@@H](O[C@@H]2O[C@@H](C)[C@H](O[C@@H]3OC[C@@H](O)[C@H](O)[C@H]3O)[C@@H](O)[C@H]2O)[C@H](OC(=O)[C@]23CCC(C)(C)C[C@H]2C2=CCC4[C@@]5(C)CC[C@H](O[C@@H]6O[C@H](C(=O)O)[C@@H](O)[C@H](O)[C@H]6O[C@@H]6O[C@H](CO)[C@H](O)[C@H](O)[C@H]6O)[C@@](C)(C=O)C5CC[C@@]4(C)[C@]2(C)C[C@H]3O)O[C@@H]1C (some centres not stated),–,1.08% [at 12.4 µM] (inactive)
CCn1c(N)c(C(=O)NC)c(=O)c2ccc(C#CC(C)(O)COC)nc21 (configuration not stated),inactive,–
CC1=CC2/C=C(\C)CCC(O)C/C=C/C(=O)OC23C(=O)NC(CC(C)C)C3C1C (configuration not stated),inactive,–

Structure (SMILES),Potency,"activity change, negative = inhibition"
CC(=O)O[C@@H]1CC2C(/C=C(\C)C(=O)[C@@]3(O)C[C@@H](C)[C@H](OC(=O)c4ccccc4)C3/C=C/1C)C2(C)C (some centres not stated),inactive,–
COc1ccc(S(=O)(=O)n2cnc3cc(C)c(C)cc32)cc1,inactive,–
COc1ccc(C[C@H]2COC(=O)[C@@H]2Cc2ccc(O[C@@H]3O[C@H](CO)[C@@H](O)[C@H](O)[C@H]3O)c(OC)c2)cc1OC,inactive,–
Cc1cccc(-c2[nH]ncc2-c2ccc(F)c(-c3cnn(CCO)c3)c2)n1,inactive,–
COc1ccc(-c2c(C)nn3c(NCCN4CCOCC4)cc(C)nc23)cc1OC,inactive,–
O=C(NC[C@H]1CN(c2ccc(N3CCOCC3=O)cc2)C(=O)O1)c1ccc(Cl)s1,inactive,–
CCOC(=O)[C@@]1(CCCCCCOc2ccc(Cl)cc2)CO1,inactive,–
COc1c(C)cc(NC(=O)c2nn(Cc3ccc(F)cc3)c3c2CN(C(=O)c2ccc[nH]2)C[C@]3(C)C(N)=O)cc1C,inactive,–
CC1=C2C[C@@]3(C)C(CCC[C@@H]3C)C(O)C2OC1=O (some centres not stated),inactive,–
CC(=O)O[C@@H]1CC2C(C)(C)C(=O)C=C[C@]2(C)C2CC[C@@]3(C)[C@H](c4ccoc4)OC(=O)[C@H]4O[C@]43[C@@]21C (some centres not stated),inactive,–
CC(NCCCc1cccc(C(F)(F)F)c1)c1cccc2ccccc12 (configuration not stated),inactive,–
COC1CC(=O)C23C(=O)NC(CC(C)C)C2C(C)C(C)=CC3/C=C(\C)CCCC1O (configuration not stated),inactive,–
C/C=C/C=C/C=C/C(=O)O[C@@H]1C=C(CO)C(O)(C(=O)OC)[C@@]2(C)CCCC(C)(C)C12 (some centres not stated),inactive,–
C/C=C(/C)C(=O)OC1C=C2C3C(C)C(C)C(OC(=O)C(C)C(C)O)CC3(C)CCC2(C)C2(C)CC(OC(C)=O)C3C(C)(C)C(O)C(=O)CC3(C)C12 (configuration not stated),inactive,–
COc1cccc(CN(C(=O)CC(C)(C)C)[C@H]2C[C@H](C(=O)N3CCNCC3)N(Cc3ccc4c(c3)OCO4)C2)c1,inactive,–
COC(=O)/C=C/C=C/C(=O)OC1C=C2COC(=O)C2(O)C2(C)CCCC(C)(C)C12 (configuration not stated),inactive,–
